Measurements published in PubChem BioAssay (NCI).
This is part of a sample that, as a whole, favours compounds with a hit. Of some 83,000 tested, about 20% had one in any assay.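 Results are percent growth after 48 hours of single-concentration exposure. 100 means growth as in untreated cells, lower positive values show inhibition; negative values down to -100 show cell death.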 Active and inactive are the calls of the source. The calls were made as follows: active = growth percent below 10; inactive = the rest.

Assays:
Test in all cases: NCI-60 one-dose screen, 48 h (100 = growth as untreated, 0 = no growth, -100 = all killed)
SR leukemia = conditions: 10 µM unless noted
RPMI-8226 leukemia = conditions: 10 µM unless noted
OVCAR-8 ovarian = conditions: 10 µM unless noted
OVCAR-5 ovarian = conditions: 10 µM unless noted
OVCAR-4 ovarian = conditions: 10 µM unless noted
SK-OV-3 ovarian = conditions: 10 µM unless noted
IGROV1 ovarian = conditions: 10 µM unless noted
OVCAR-3 ovarian = conditions: 10 µM unless noted
HS 578T breast = conditions: 10 µM
NCI/ADR-RES ovarian = conditions: 10 µM unless noted
T-47D breast = conditions: 10 µM unless noted
BT-549 breast = conditions: 10 µM unless noted
MDA-MB-435 melanoma = conditions: 10 µM unless noted
SW-620 colon = conditions: 10 µM unless noted
MCF7 breast = conditions: 10 µM unless noted
HCT-116 colon = conditions: 10 µM unless noted
HCC-2998 colon = conditions: 10 µM unless noted
KM12 colon = conditions: 10 µM unless noted

Measured: growth

CCSc1ccc([C@@H]2[C@@H](O)C(=O)N2c2cc(OC)c(OC)c(OC)c2)cc1
inactive: SR leukemia 11.7% | OVCAR-8 ovarian 16.1% | OVCAR-5 ovarian 54.8% | OVCAR-4 ovarian 41.7% | SK-OV-3 ovarian 39.1% | IGROV1 ovarian 32.5% | HS 578T breast 46.5% | T-47D breast 76.6% | SW-620 colon 22.3% | MCF7 breast 20.1% | HCC-2998 colon 29.6% | KM12 colon 11.3%
active: RPMI-8226 leukemia 8.48% | OVCAR-3 ovarian -3.92% | NCI/ADR-RES ovarian 8.62% | BT-549 breast 9.68% | MDA-MB-435 melanoma -32.4% | HCT-116 colon 2.13%

Cc1n(Cc2ccc3ccccc3n2)cc[n+]1Cc1ccc2ccccc2n1
inactive: SR leukemia 48.8% | RPMI-8226 leukemia 24.6% | OVCAR-8 ovarian 97.9% | OVCAR-5 ovarian 83.4% | OVCAR-4 ovarian 24.1% | SK-OV-3 ovarian 91.1% | IGROV1 ovarian 64.4% | OVCAR-3 ovarian 54.8% | HS 578T breast 92.1% | NCI/ADR-RES ovarian 98.7% | T-47D breast 27.2% | BT-549 breast 72.8% | MDA-MB-435 melanoma 63% | SW-620 colon 90.4% | MCF7 breast 61.5% | HCT-116 colon 83.3% | HCC-2998 colon 62.8% | KM12 colon 50.6%

CCN(C(=O)Nc1cccc2ccccc12)c1ccccc1
inactive: SR leukemia 90.2% | RPMI-8226 leukemia 103% | OVCAR-8 ovarian 74.3% | OVCAR-5 ovarian 91.6% | OVCAR-4 ovarian 99.9% | SK-OV-3 ovarian 96.2% | IGROV1 ovarian 90.4% | OVCAR-3 ovarian 108% | HS 578T breast 111% | NCI/ADR-RES ovarian 102% | T-47D breast 88.1% | BT-549 breast 108% | MDA-MB-435 melanoma 105% | SW-620 colon 107% | MCF7 breast 97.8% | HCT-116 colon 106% | HCC-2998 colon 103% | KM12 colon 108%

COc1cc(-c2n/c(=C\c3c(O)[nH]c4cc(Cl)ccc34)cc3c2=Nc2ccccc2-3)cc(OC)c1OC
inactive: SR leukemia 36.8% | RPMI-8226 leukemia 84.6% | OVCAR-8 ovarian 59.3% | OVCAR-5 ovarian 102% | SK-OV-3 ovarian 59.4% | IGROV1 ovarian 25.2% | OVCAR-3 ovarian 58.1% | HS 578T breast 50% | NCI/ADR-RES ovarian 84.1% | T-47D breast 67.2% | BT-549 breast 45.2% | MDA-MB-435 melanoma 66.2% | SW-620 colon 41.5% | MCF7 breast 55.7% | HCT-116 colon 52.9% | HCC-2998 colon 93.1% | KM12 colon 51.8%
active: OVCAR-4 ovarian -1.32%

CCCCn1c(C)nc2ccc(Nc3nc(Cl)nc4nc[nH]c34)cc21
active: HS 578T breast 6.13%
inactive: SR leukemia 42.5% | RPMI-8226 leukemia 43.7% | OVCAR-8 ovarian 78.2% | OVCAR-5 ovarian 74.5% | OVCAR-4 ovarian 68.4% | SK-OV-3 ovarian 77% | IGROV1 ovarian 68.2% | OVCAR-3 ovarian 62.7% | NCI/ADR-RES ovarian 101% | T-47D breast 33.9% | BT-549 breast 47.8% | MDA-MB-435 melanoma 77.2% | SW-620 colon 78.6% | MCF7 breast 76.5% | HCT-116 colon 67.7% | HCC-2998 colon 94% | KM12 colon 77.5%

CCCc1n(Cc2ccc3ccccc3n2)cc[n+]1Cc1ccc2ccccc2n1
inactive: SR leukemia 13% | OVCAR-8 ovarian 35.6% | OVCAR-5 ovarian 47.7% | SK-OV-3 ovarian 61.6% | IGROV1 ovarian 30.6% | HS 578T breast 58.8% | NCI/ADR-RES ovarian 98.4% | BT-549 breast 13.9% | SW-620 colon 36.7% | MCF7 breast 15.3% | HCT-116 colon 22.9% | HCC-2998 colon 26.2% | KM12 colon 15.7%
active: RPMI-8226 leukemia -10.8% | OVCAR-4 ovarian 8.56% | OVCAR-3 ovarian 9.64% | T-47D breast 7.17% | MDA-MB-435 melanoma 7.6%

CC[C@H](Nc1nc(C)nc(N)c1C#N)c1nc2cccc(NCc3ccc(C(=O)NO)cc3)c2c(=O)n1-c1ccccc1
inactive: RPMI-8226 leukemia 10.7% | OVCAR-5 ovarian 22.5% | HS 578T breast 21.6% | NCI/ADR-RES ovarian 59.4% | BT-549 breast 36.6% | MDA-MB-435 melanoma 16.8% | KM12 colon 13.3%
active: SR leukemia 0.66% | OVCAR-8 ovarian 2.46% | OVCAR-4 ovarian 5.36% | SK-OV-3 ovarian -16.2% | IGROV1 ovarian 5.14% | OVCAR-3 ovarian 4.73% | T-47D breast 0.805% | SW-620 colon -31.5% | MCF7 breast 5.42% | HCT-116 colon 3.59% | HCC-2998 colon 7.75%

CC(C)(C)c1ccc(Cn2c(-c3nonc3N)nc3ccccc32)cc1
active: MDA-MB-435 melanoma 8.66%
inactive: SR leukemia 28.2% | RPMI-8226 leukemia 61.9% | OVCAR-8 ovarian 80.1% | OVCAR-5 ovarian 99.2% | OVCAR-4 ovarian 98.4% | SK-OV-3 ovarian 61% | IGROV1 ovarian 66.6% | OVCAR-3 ovarian 69% | HS 578T breast 85.1% | NCI/ADR-RES ovarian 75.8% | T-47D breast 53.6% | BT-549 breast 90.2% | SW-620 colon 51.5% | MCF7 breast 35.5% | HCT-116 colon 62.6% | HCC-2998 colon 77.7% | KM12 colon 59.4%

Cc1cc(C)c2c(NC(=O)Nc3ccc(Cl)c(Cl)c3)n[nH]c2n1
inactive: SR leukemia 96.6% | RPMI-8226 leukemia 100% | OVCAR-8 ovarian 110% | OVCAR-5 ovarian 101% | OVCAR-4 ovarian 93.2% | SK-OV-3 ovarian 100% | IGROV1 ovarian 111% | OVCAR-3 ovarian 113% | HS 578T breast 114% | NCI/ADR-RES ovarian 102% | T-47D breast 93.3% | BT-549 breast 104% | MDA-MB-435 melanoma 92.8% | SW-620 colon 112% | MCF7 breast 82.6% | HCT-116 colon 108% | HCC-2998 colon 115% | KM12 colon 104%

CC(C)c1ccc(Cn2ccc3c4c(N)nc(NC5CC5)nc4ccc32)cc1
active: SR leukemia -45.8% | RPMI-8226 leukemia -54.7% | OVCAR-8 ovarian -77.8% | OVCAR-5 ovarian -85.9% | OVCAR-4 ovarian -37.4% | SK-OV-3 ovarian -87.2% | IGROV1 ovarian -87.4% | OVCAR-3 ovarian -87.6% | HS 578T breast -57.1% | NCI/ADR-RES ovarian -74.4% | T-47D breast -54.8% | BT-549 breast -71.2% | MDA-MB-435 melanoma -97% | SW-620 colon -82.6% | MCF7 breast -82% | HCT-116 colon -82.8% | HCC-2998 colon -78.6% | KM12 colon -79.2%

C/C(=N\OC(=O)Nc1ccccc1)c1ccccc1
inactive: SR leukemia 81.5% | RPMI-8226 leukemia 99.1% | OVCAR-8 ovarian 106% | OVCAR-5 ovarian 98.4% | OVCAR-4 ovarian 92.9% | SK-OV-3 ovarian 115% | IGROV1 ovarian 106% | OVCAR-3 ovarian 108% | HS 578T breast 85.1% | NCI/ADR-RES ovarian 107% | T-47D breast 104% | BT-549 breast 99.9% | MDA-MB-435 melanoma 95.1% | SW-620 colon 98.2% | MCF7 breast 95% | HCT-116 colon 105% | HCC-2998 colon 117% | KM12 colon 107%

CN1CCN(Cc2ccc(NC(=O)c3cccc(C#Cc4cnc(N)c5ncccc45)c3F)cc2C(F)(F)F)CC1
active: SR leukemia -3.15% | RPMI-8226 leukemia -9.88% | OVCAR-8 ovarian -49.3% | OVCAR-5 ovarian -5.62% | MDA-MB-435 melanoma -82.7% | SW-620 colon -49.9% | MCF7 breast -65.1% | HCT-116 colon -67.5% | KM12 colon 1.2%
inactive: OVCAR-4 ovarian 49.6% | SK-OV-3 ovarian 22.3% | IGROV1 ovarian 24.5% | OVCAR-3 ovarian 73.2% | HS 578T breast 18% | NCI/ADR-RES ovarian 61.3% | T-47D breast 79.9% | BT-549 breast 62% | HCC-2998 colon 67.3%

COc1ccc(/C=C2\N=C(c3cccnc3)N(c3ccccc3)NC2=O)cc1
inactive: SR leukemia 92.7% | RPMI-8226 leukemia 68.5% | OVCAR-8 ovarian 95.9% | OVCAR-5 ovarian 103% | OVCAR-4 ovarian 99.7% | SK-OV-3 ovarian 130% | IGROV1 ovarian 115% | OVCAR-3 ovarian 95.9% | HS 578T breast 92% | NCI/ADR-RES ovarian 100% | T-47D breast 90.2% | BT-549 breast 94.3% | MDA-MB-435 melanoma 97.3% | SW-620 colon 92.3% | MCF7 breast 91.5% | HCT-116 colon 97.1% | HCC-2998 colon 99.7% | KM12 colon 95.3%

Cc1cc(C)c2c(n1)sc1c(Nc3ccc(OCc4ccccc4)cc3)ncnc12
inactive: SR leukemia 95.5% | RPMI-8226 leukemia 95.1% | OVCAR-8 ovarian 104% | OVCAR-5 ovarian 109% | OVCAR-4 ovarian 107% | SK-OV-3 ovarian 106% | IGROV1 ovarian 97.5% | OVCAR-3 ovarian 100% | HS 578T breast 108% | NCI/ADR-RES ovarian 100% | T-47D breast 95.7% | BT-549 breast 102% | MDA-MB-435 melanoma 107% | SW-620 colon 101% | MCF7 breast 93.2% | HCT-116 colon 103% | HCC-2998 colon 96.1% | KM12 colon 94.2%

COc1cccc2nc(Nc3cccc(NC(=O)c4cc(N5CCOCC5)cc(C(F)(F)F)c4)c3)ccc12
inactive: SR leukemia 74.4% | RPMI-8226 leukemia 31.9% | OVCAR-8 ovarian 52.2% | OVCAR-5 ovarian 97.5% | OVCAR-4 ovarian 61.9% | SK-OV-3 ovarian 88.9% | IGROV1 ovarian 40.4% | OVCAR-3 ovarian 78% | HS 578T breast 67% | NCI/ADR-RES ovarian 59.7% | T-47D breast 42.4% | BT-549 breast 78.6% | MDA-MB-435 melanoma 55.3% | SW-620 colon 95.8% | MCF7 breast 45.2% | HCT-116 colon 41.9% | HCC-2998 colon 76.9% | KM12 colon 52.3%

CCN(CC)CCCC(C)Nc1cnc(C(=O)Nc2cc(C)cc3cccnc23)cn1 (stereo unspecified)
inactive: SR leukemia 81.9% | RPMI-8226 leukemia 78% | OVCAR-8 ovarian 86.9% | OVCAR-5 ovarian 97.6% | OVCAR-4 ovarian 58.8% | SK-OV-3 ovarian 104% | IGROV1 ovarian 68.7% | OVCAR-3 ovarian 20.5% | HS 578T breast 79.9% | NCI/ADR-RES ovarian 92.7% | T-47D breast 32.6% | BT-549 breast 93.3% | MDA-MB-435 melanoma 83.7% | SW-620 colon 75.3% | MCF7 breast 57.3% | HCT-116 colon 18% | HCC-2998 colon 89.8% | KM12 colon 97.9%

COc1ccc2c(c1)CCCC21C(=O)Nc2c(Cl)cccc21 (stereo unspecified)
active: MDA-MB-435 melanoma -11.8%
inactive: SR leukemia 29.6% | RPMI-8226 leukemia 82.9% | OVCAR-8 ovarian 84.6% | OVCAR-5 ovarian 92.9% | OVCAR-4 ovarian 96.1% | SK-OV-3 ovarian 71.9% | IGROV1 ovarian 88.5% | OVCAR-3 ovarian 76.3% | HS 578T breast 85.8% | NCI/ADR-RES ovarian 18.3% | T-47D breast 87.6% | BT-549 breast 91% | SW-620 colon 42.8% | MCF7 breast 81.8% | HCT-116 colon 49.5% | HCC-2998 colon 88.3% | KM12 colon 61.3%
